For 13 compounds, growth results are on record in PubChem BioAssay (NCI).

This is part of a sample that, as a whole, favours compounds with a hit. Of some 83,000 tested, about 20% had one in any assay.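 Each cell line was grown in a 96-well plate and treated with one concentration of compound for 48 hours. Values below 10 were considered active.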 Unmarked numbers belong to inactive results. The source made the active and inactive calls.

Among the test systems are SR leukemia; RPMI-8226 leukemia; OVCAR-8 ovarian; OVCAR-5 ovarian; OVCAR-4 ovarian; SK-OV-3 ovarian; IGROV1 ovarian; OVCAR-3 ovarian; HS 578T breast; NCI/ADR-RES ovarian.
Holding throughout (assay): NCI-60 one-dose screen, 48 h (100 = growth as untreated, 0 = no growth, -100 = all killed)
Conditions in all cases: 10 µM unless noted

For `Cc1ccc2c(n1)C(=O)c1[nH]c3ccccc3c1C2=O`, the growth was 39.8% in the assay with SR leukemia; 46.9% in the assay with RPMI-8226 leukemia; 53% with OVCAR-8 ovarian; 67.9% with OVCAR-5 ovarian; 22.2% with OVCAR-4 ovarian; 85.6% in the assay on SK-OV-3 ovarian. The growth with IGROV1 ovarian was 33.8%; with OVCAR-3 ovarian, -5.11% (active); with HS 578T breast it was 69.2%; in the assay on NCI/ADR-RES ovarian, 58.6%.

Take `COc1ccc2c(c1)[n+]([O-])c(C(=O)/C=C/C=C(\Cl)c1cc(OC)c(OC)c(OC)c1)c(C)[n+]2[O-]`: the growth is 89.5% in the assay with SR leukemia; 109% in the assay on RPMI-8226 leukemia; 43.7% in the assay on OVCAR-8 ovarian; 104% in the assay with OVCAR-5 ovarian; 108% with OVCAR-4 ovarian; 38% in the assay on SK-OV-3 ovarian. For the same compound, the growth is 64.6% in the assay on IGROV1 ovarian, 93% with OVCAR-3 ovarian, 68% in the assay with HS 578T breast and 91% in the assay with NCI/ADR-RES ovarian.

Turning to `CC(C)(C)[Si](C)(C)O[C@H]1C(=O)C=CN2CC=C[C@@H]12`, the growth is 81.8% [100 µM] in the assay on SR leukemia; 115% [100 µM] in the assay on RPMI-8226 leukemia; 97% [100 µM] in the assay on OVCAR-8 ovarian; 94.4% [100 µM] in the assay with OVCAR-5 ovarian; 110% [100 µM] in the assay with OVCAR-4 ovarian; 101% [100 µM] in the assay with SK-OV-3 ovarian. The growth in the assay with IGROV1 ovarian is 114% [100 µM]; in the assay on OVCAR-3 ovarian, 103% [100 µM]; in the assay with HS 578T breast it was 95.3% [100 µM]; in the assay on NCI/ADR-RES ovarian it was 106% [100 µM].

For `CCOC(=O)c1cc(-c2ccc([N+](=O)[O-])cc2)n(-c2ccc(C(=O)O)c(O)c2)c1C`, the growth in the assay with SR leukemia is 67.1%; with RPMI-8226 leukemia it was -3.07% (active); with OVCAR-8 ovarian, 38.6%; in the assay on OVCAR-5 ovarian, 114%; in the assay on OVCAR-4 ovarian, 52%; in the assay on SK-OV-3 ovarian, 95.6%. Besides, the growth in the assay with IGROV1 ovarian is -11.3% (active); with OVCAR-3 ovarian, 79.6%; in the assay with HS 578T breast, 67.8%; in the assay on NCI/ADR-RES ovarian it was 57.5%.

`O=C(/C=C(/C=C/c1cccc2[nH]ccc12)OB(F)F)/C=C/c1cccc2[nH]ccc12`: the growth with SR leukemia is 3.72% (active); in the assay with RPMI-8226 leukemia it was -31.5% (active); with OVCAR-8 ovarian, -30% (active); with OVCAR-5 ovarian, -27.6% (active); in the assay with OVCAR-4 ovarian, 11.5%; in the assay on SK-OV-3 ovarian it was -20.7% (active). The growth with IGROV1 ovarian was -3.07% (active); in the assay with OVCAR-3 ovarian it was -25.1% (active); with HS 578T breast it was 10.3%; in the assay on NCI/ADR-RES ovarian it was 3.47% (active).

`CCCc1cc(NC)nc(S(=O)(=O)CC)n1`: the growth in the assay with SR leukemia is 102%; with RPMI-8226 leukemia, 101%; with OVCAR-8 ovarian, 110%; in the assay on OVCAR-5 ovarian it was 101%; in the assay on OVCAR-4 ovarian, 115%; in the assay with SK-OV-3 ovarian it was 116%. Moreover, the growth was 105% in the assay on IGROV1 ovarian, 119% in the assay on OVCAR-3 ovarian, 108% with HS 578T breast and 104% in the assay on NCI/ADR-RES ovarian.

For `O=C(Nc1cccc([N+](=O)[O-])c1)c1cc2ccccc2cc1O`, the growth was 48.6% in the assay with SR leukemia; -55.3% (active) in the assay with RPMI-8226 leukemia; 9.47% (active) with OVCAR-8 ovarian; 10.8% with OVCAR-5 ovarian; 15.6% with OVCAR-4 ovarian; -82% (active) in the assay on SK-OV-3 ovarian. Also, the growth in the assay on IGROV1 ovarian was -2.54% (active); in the assay with OVCAR-3 ovarian, -9.94% (active); with HS 578T breast, 6.07% (active); with NCI/ADR-RES ovarian it was -10.6% (active).

As for `CN(C)CC(=O)Nc1ccc2ncnc(Nc3ccc(Oc4cccc(C(F)(F)F)c4)c(Cl)c3)c2c1`, the growth in the assay with SR leukemia was -1.46% (active); in the assay with RPMI-8226 leukemia, 31.2%; in the assay on OVCAR-8 ovarian, 55.5%; in the assay on OVCAR-5 ovarian it was 82.6%; in the assay with OVCAR-4 ovarian it was 51.5%; in the assay on SK-OV-3 ovarian, 19.7%. Further, the growth in the assay with IGROV1 ovarian is 8.24% (active); in the assay with OVCAR-3 ovarian, 42.5%; in the assay on HS 578T breast, 79.1%; in the assay with NCI/ADR-RES ovarian it was 54.3%.

For `N#Cc1cccc(NC(=O)c2oc3ccccc3c2-c2cnn(-c3ccccc3)c2)c1`, the growth in the assay with SR leukemia is 3.02% [50 µM] (active); in the assay on RPMI-8226 leukemia it was -16.2% [50 µM] (active); in the assay with OVCAR-8 ovarian, 76.4% [50 µM]; in the assay with OVCAR-5 ovarian, 83.8% [50 µM]; in the assay on OVCAR-4 ovarian it was 89.1% [50 µM]; in the assay on SK-OV-3 ovarian, 78% [50 µM]. Moreover, the growth was 92.6% [50 µM] in the assay with IGROV1 ovarian, 104% [50 µM] with OVCAR-3 ovarian, 89.3% [50 µM] in the assay on HS 578T breast and 77.2% [50 µM] with NCI/ADR-RES ovarian.

Turning to `OB(O)c1cccc(-c2nc3ccc4[nH]ncc4c3c3c2CCCC3)c1`, the growth was 32.2% with SR leukemia; 53% in the assay with RPMI-8226 leukemia; 48.7% in the assay with OVCAR-8 ovarian; 78.3% with OVCAR-5 ovarian; 80.2% in the assay with OVCAR-4 ovarian; 7.93% (active) in the assay on SK-OV-3 ovarian. In addition, the growth with IGROV1 ovarian was 47.2%; with OVCAR-3 ovarian, 73.9%; in the assay on HS 578T breast it was 0.588% (active); with NCI/ADR-RES ovarian it was 87.6%.

With `CCOC(=O)C1=NN(c2ccccc2)C(=O)/C1=C\N1C(=O)CC(=O)NC1=S`, the growth with SR leukemia was 92.6%; with RPMI-8226 leukemia, 93.1%; with OVCAR-8 ovarian, 100%; in the assay on OVCAR-5 ovarian it was 104%; in the assay with OVCAR-4 ovarian, 52.7%; with SK-OV-3 ovarian it was 97.5%. For the same compound, the growth with IGROV1 ovarian is 106%; with OVCAR-3 ovarian it was 101%; in the assay with HS 578T breast it was 102%; in the assay on NCI/ADR-RES ovarian it was 95.9%.

As to `CN1CCN(c2ccc(C(=O)Nc3cccc(C#Cc4cccc5[nH]nc(N)c45)c3)cc2C(F)(F)F)CC1`, the growth is -17.7% (active) with SR leukemia; -13.7% (active) in the assay on RPMI-8226 leukemia; -14.5% (active) in the assay on OVCAR-8 ovarian; -43.1% (active) in the assay with OVCAR-5 ovarian; -0.309% (active) in the assay with OVCAR-4 ovarian; -42.6% (active) in the assay with SK-OV-3 ovarian. The growth in the assay on IGROV1 ovarian was -56.5% (active); with OVCAR-3 ovarian it was -17.9% (active); in the assay on HS 578T breast, -26% (active); in the assay with NCI/ADR-RES ovarian, -24.7% (active).

In the case of `CCOC(=O)c1c(C)c2c(n1C)CSc1cc(C(=O)c3ccccc3)c(=O)[nH]c1-2`, the growth with SR leukemia was 88.3% [100 µM]; with RPMI-8226 leukemia, 82.3% [100 µM]; in the assay on OVCAR-8 ovarian, 106% [100 µM]; in the assay on OVCAR-5 ovarian it was 95.8% [100 µM]; with OVCAR-4 ovarian, 92.4% [100 µM]; in the assay on SK-OV-3 ovarian, 99.4% [100 µM]. The growth is 104% [100 µM] with IGROV1 ovarian, 108% [100 µM] in the assay with OVCAR-3 ovarian, 90.8% [100 µM] with HS 578T breast and 91.6% [100 µM] in the assay on NCI/ADR-RES ovarian.
